Targets with a hit are over-represented here; the source holds about 7,900 in all. About 0.6% of all pairs of compound and target were hits.

Chain of UniProt Q13428 (Q13428 whole entry, looked up): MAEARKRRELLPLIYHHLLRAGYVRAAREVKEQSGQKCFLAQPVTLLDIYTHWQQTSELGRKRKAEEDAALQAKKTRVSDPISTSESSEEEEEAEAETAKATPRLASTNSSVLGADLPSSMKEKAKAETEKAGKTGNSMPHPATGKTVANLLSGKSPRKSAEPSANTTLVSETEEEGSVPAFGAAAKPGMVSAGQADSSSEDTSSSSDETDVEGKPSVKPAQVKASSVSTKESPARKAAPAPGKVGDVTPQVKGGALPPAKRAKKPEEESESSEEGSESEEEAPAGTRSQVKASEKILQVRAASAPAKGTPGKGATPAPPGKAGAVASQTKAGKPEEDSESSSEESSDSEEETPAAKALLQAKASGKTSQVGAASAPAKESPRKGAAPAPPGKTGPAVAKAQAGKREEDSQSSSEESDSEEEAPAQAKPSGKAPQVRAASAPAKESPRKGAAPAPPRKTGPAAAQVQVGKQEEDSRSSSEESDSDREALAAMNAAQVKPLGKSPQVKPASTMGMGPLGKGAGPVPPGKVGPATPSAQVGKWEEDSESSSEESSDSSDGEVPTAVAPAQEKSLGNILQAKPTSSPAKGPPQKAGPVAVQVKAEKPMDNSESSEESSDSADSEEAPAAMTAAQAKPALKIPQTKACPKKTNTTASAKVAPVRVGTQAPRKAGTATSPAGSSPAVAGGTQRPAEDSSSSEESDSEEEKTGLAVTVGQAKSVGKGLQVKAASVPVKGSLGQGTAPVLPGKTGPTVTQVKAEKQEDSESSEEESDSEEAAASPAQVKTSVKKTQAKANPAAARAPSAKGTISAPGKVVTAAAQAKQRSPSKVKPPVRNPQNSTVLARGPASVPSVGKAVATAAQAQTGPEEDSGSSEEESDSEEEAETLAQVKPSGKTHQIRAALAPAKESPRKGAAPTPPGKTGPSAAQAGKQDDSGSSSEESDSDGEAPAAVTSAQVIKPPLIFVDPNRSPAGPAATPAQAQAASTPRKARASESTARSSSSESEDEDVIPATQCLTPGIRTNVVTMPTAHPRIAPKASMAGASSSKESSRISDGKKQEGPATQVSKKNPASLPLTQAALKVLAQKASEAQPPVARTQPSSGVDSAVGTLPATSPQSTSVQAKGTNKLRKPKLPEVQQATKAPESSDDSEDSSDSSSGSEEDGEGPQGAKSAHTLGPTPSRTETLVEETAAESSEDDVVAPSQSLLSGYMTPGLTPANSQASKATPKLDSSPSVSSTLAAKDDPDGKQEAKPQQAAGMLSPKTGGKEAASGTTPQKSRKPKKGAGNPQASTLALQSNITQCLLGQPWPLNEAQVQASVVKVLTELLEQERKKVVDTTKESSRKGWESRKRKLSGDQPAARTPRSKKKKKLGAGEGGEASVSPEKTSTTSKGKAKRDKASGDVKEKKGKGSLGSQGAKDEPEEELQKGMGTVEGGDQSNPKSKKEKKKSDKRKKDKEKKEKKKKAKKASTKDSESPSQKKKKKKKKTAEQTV
Chain of UniProt Q96DI7 (Q96DI7 whole entry, looked up): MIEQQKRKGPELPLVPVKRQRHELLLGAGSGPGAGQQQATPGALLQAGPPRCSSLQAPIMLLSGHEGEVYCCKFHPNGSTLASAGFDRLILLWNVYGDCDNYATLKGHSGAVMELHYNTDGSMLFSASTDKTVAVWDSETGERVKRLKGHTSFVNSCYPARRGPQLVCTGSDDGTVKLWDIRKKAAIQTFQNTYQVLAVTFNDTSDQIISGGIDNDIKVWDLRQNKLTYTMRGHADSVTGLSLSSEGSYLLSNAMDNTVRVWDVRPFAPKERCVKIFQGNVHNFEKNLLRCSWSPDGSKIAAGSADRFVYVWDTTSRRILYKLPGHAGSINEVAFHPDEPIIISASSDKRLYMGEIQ
Chain of UniProt Q9C0B7 (Q9C0B7 whole entry, looked up): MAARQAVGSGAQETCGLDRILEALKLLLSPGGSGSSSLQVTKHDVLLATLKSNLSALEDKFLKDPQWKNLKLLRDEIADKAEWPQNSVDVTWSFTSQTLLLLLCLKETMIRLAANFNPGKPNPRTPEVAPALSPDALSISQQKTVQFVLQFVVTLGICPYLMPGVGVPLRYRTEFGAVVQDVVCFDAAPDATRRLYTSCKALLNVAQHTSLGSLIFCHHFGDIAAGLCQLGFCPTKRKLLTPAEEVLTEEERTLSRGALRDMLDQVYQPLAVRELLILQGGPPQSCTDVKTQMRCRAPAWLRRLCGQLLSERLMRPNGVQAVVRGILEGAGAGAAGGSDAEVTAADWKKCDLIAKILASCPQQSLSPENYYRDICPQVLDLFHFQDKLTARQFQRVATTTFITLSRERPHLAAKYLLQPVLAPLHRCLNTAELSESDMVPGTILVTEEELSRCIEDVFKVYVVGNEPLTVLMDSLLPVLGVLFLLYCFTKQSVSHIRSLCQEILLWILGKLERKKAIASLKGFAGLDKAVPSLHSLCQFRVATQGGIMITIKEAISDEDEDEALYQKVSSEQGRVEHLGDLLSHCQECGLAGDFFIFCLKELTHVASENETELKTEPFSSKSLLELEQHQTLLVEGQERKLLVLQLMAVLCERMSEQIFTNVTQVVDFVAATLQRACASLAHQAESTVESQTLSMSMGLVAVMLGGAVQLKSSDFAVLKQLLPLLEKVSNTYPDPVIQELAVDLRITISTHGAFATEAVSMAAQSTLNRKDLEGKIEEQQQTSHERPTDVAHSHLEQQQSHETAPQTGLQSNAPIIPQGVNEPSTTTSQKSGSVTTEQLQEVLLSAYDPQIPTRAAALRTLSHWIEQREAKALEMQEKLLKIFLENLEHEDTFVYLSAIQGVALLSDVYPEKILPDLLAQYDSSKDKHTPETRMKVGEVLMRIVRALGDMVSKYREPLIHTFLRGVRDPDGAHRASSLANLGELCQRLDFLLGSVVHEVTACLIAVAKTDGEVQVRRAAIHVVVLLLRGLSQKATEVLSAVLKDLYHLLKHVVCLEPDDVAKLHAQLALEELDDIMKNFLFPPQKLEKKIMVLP
Chain of UniProt Q9Y2H1 (Q9Y2H1 whole entry, looked up): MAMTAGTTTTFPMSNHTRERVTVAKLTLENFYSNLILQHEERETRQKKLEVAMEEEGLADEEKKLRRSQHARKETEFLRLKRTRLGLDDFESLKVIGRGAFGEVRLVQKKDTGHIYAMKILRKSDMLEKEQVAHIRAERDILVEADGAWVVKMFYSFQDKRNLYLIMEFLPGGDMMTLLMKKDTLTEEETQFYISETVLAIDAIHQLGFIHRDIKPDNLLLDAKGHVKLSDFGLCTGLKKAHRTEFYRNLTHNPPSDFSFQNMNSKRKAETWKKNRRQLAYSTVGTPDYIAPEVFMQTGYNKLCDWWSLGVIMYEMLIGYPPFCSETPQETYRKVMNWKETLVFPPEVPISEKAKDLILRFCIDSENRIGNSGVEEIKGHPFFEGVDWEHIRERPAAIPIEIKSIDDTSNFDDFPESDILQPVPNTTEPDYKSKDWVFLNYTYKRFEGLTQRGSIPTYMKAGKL
Chain of UniProt Q92581 (Q92581 whole entry, looked up): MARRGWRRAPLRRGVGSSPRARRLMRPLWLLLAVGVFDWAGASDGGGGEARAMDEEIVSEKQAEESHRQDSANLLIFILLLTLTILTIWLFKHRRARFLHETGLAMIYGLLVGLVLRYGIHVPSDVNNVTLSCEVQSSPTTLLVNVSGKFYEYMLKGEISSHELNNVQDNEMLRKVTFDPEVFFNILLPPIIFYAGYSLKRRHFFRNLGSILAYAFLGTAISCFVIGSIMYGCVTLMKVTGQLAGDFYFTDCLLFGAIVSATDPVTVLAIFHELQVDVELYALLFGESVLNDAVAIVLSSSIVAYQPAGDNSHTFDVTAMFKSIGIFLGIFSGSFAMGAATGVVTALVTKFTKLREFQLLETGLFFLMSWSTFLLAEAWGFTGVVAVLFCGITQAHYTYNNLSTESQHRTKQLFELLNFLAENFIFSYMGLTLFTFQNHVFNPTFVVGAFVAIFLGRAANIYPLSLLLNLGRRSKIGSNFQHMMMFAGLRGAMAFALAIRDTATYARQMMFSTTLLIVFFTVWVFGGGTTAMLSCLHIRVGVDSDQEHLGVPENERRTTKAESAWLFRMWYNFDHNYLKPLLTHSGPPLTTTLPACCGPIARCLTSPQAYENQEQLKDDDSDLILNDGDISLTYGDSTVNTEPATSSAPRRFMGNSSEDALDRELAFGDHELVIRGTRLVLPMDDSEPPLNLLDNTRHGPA
Chain of UniProt Q8WXA9 (Q8WXA9 whole entry, looked up): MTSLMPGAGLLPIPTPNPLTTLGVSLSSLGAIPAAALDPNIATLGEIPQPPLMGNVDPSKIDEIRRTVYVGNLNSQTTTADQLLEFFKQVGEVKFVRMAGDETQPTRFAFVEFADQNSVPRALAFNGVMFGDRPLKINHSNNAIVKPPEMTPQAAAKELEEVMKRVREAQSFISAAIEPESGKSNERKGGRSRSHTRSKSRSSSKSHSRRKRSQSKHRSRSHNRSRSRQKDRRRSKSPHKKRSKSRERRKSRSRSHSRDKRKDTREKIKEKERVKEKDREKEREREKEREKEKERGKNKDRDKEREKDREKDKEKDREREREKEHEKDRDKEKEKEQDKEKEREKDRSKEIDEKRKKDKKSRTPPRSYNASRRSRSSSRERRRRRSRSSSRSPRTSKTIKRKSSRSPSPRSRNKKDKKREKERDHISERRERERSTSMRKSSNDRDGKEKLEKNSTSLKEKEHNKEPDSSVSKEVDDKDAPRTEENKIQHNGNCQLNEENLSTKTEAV
Chain of UniProt Q9H5Q4 (Q9H5Q4 whole entry, looked up): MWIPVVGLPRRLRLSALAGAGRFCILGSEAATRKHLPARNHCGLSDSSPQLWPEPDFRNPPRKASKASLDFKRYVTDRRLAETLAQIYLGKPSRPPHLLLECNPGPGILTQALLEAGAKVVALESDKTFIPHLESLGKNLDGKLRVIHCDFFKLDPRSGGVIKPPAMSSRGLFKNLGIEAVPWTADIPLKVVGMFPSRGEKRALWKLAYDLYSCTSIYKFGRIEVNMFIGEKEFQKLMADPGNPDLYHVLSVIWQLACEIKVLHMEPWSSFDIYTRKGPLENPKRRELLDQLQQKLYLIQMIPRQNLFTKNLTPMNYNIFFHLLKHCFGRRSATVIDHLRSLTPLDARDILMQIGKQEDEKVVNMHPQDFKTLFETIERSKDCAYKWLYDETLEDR

Compound in this experiment: c1cn2cc(-c3ccc4cn[nH]c4c3)nc(Nc3ccc(N4CCOCC4)cc3)c2n1 [entospletinib]
Description: log2 fold change, soluble protein after heating vs DMSO (PISA); higher = thermal stabilisation; K562 cells, 10 uM, 30 min; active = over 0.2 and 3.5 SD of the protein, either way, in both replicates (recomputed). The method in brief: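 For each measurement, 10 μM compound was applied for 30 min to K562 cells at 2×10^6 cells/mL. Aliquots were heated for 3 min across 48°C-58°C, pooled, and extracted in PBS with 0.5% NP-40 at 4°C; the supernatant after 21,000xg for 90 min was soluble protein. This was quantified by TMTpro 16plex LC-MS/MS with channel sums equalised, and thermal stability was reported relative to control samples from duplicates, on a log2 fold-change scale.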
In the case of TLK1 (UniProt Q9UKI8), the log2 fold change was 0.001 (inactive). Take STK38L (UniProt Q9Y2H1): the log2 fold change is 0.083 (inactive). SMARCA5 (UniProt O60264): the log2 fold change is 0.099 (inactive).

Take SLC30A7 (UniProt Q8NEW0): the log2 fold change was -0.201 (inactive). Consider SMARCAD1 isoform 2 (UniProt Q9H4L7), for which the log2 fold change was -0.008 (inactive). Next, SLC6A6 (UniProt P31641): -0.067 (inactive); SUPT5H (UniProt O00267): 0.031 (inactive). On to ST3GAL2 (UniProt Q16842), for which the log2 fold change is 0.167 (inactive).

Regarding TCOF1 isoform 4 (UniProt Q13428), the log2 fold change is 0.001 (inactive). For SPPL2B (UniProt Q8TCT7), the log2 fold change is -0.056 (inactive).

As to TELO2 (UniProt Q9Y4R8), the log2 fold change was 0.044 (inactive).

On to TCOF1 isoform 3 (UniProt Q13428), for which the log2 fold change is 0.399 (inactive). As to SNX9 (UniProt Q9Y5X1), the log2 fold change is -0.01 (inactive).

As to SPECC1 (UniProt Q5M775), the log2 fold change was 0.085 (inactive). SRSF2 (UniProt Q01130): the log2 fold change is 0.071 (inactive). As to SREK1 isoform 2 (UniProt Q8WXA9), the log2 fold change was -0.026 (inactive). Take SPCS2 (UniProt Q15005): the log2 fold change was -0.145 (inactive). As for SLC9A6 isoform 3 (UniProt Q92581), the figure is 0.052 (inactive). As for TFB2M (UniProt Q9H5Q4), the figure is -0.011 (inactive); as for SNRNP40 (UniProt Q96DI7), -0.025 (inactive). In the case of TM7SF3 (UniProt Q9NS93), the log2 fold change was -0.081 (inactive).

On to SNX5 (UniProt Q9Y5X3), for which the log2 fold change is -0.002 (inactive). In the case of SRPRB (UniProt Q9Y5M8), the log2 fold change is -0.052 (inactive).

Regarding SPTBN4 (UniProt Q9H254), the log2 fold change is 0 (inactive).

Turning to TBC1D20 isoform 3 (UniProt Q96BZ9), the log2 fold change was -0.065 (inactive).

Take TJP1 (UniProt Q07157): the log2 fold change is 0.009 (inactive). As for TACC2 (UniProt O95359), the figure is -0.009 (inactive); as for STARD7 (UniProt Q9NQZ5), -0.052 (inactive). Consider SLC39A11 (UniProt Q8N1S5), for which the log2 fold change is -0.458 (active).

Take SNX12 isoform 1 (UniProt Q9UMY4): the log2 fold change is -0.005 (inactive). As for TBC1D10B (UniProt Q4KMP7), the figure is 0 (inactive); as for TAOK3 (UniProt Q9H2K8), -0.016 (inactive); as for TANGO6 (UniProt Q9C0B7), -0.089 (inactive). On to STARD9 (UniProt Q9P2P6), for which the log2 fold change was -0.059 (inactive). Next, SLC35B1 isoform 2 (UniProt P78383): -0.154 (inactive).

For the origin of these results see the supplement of paper PMC10849652.
